From PubChem
Only some compounds are listed: those with a hit (about 18% of all), similar ones and a draw of the others.
TDP1 block – TDP1 (human) enzyme inhibition | Q9NUW8 | recombinant TDP1, AlphaScreen DNA substrate cleavage | Potency, µM (series often up to 130 µM), without a hit: at the highest dose activity change, negative = inhibition, hits mostly inhibitors | hit rate 0.28% among 350,000; also: potency is read from the fitted curve at half-maximal effect; % is scaled to controls: 0 for no effect and ±100 for the full control effect; nearly all actives have a fitted effect of over 40% in size
Target sequence (Q9NUW8 whole entry, looked up): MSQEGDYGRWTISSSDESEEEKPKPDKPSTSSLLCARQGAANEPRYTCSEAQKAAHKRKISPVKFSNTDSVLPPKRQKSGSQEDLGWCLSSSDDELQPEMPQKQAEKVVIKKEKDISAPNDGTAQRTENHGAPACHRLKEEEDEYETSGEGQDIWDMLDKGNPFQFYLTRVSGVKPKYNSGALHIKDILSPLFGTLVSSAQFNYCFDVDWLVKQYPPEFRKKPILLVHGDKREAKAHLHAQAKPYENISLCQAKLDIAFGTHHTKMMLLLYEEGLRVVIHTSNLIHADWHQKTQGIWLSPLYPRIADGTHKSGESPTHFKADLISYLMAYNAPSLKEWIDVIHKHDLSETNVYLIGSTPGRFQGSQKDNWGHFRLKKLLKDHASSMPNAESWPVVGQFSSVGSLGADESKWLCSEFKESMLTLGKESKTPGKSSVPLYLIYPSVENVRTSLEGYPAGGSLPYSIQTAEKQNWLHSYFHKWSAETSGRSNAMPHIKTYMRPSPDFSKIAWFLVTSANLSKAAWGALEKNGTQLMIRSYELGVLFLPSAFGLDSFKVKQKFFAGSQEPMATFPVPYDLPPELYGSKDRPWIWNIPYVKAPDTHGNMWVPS
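Steps: enzyme plus compound, 15 min RT; add biotin/phosphotyrosine-FITC oligonucleotide (15 nM final), react 5 min; add donor/acceptor beads (10 ug/ml final), 10 min; read AlphaScreen. Tdp1 at 1 nM final.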
IL-1B inflam inh – blocks inflammasome-driven IL-1 beta release; THP-1 LPS/ATP IL-1B secretion, AlphaLISA, 16 h; stronger effect = lower value; activity change, % at 57.5 µM; hit rate 4.7% among 360,000; in the data active = activity change below about -50%; inconclusive = mostly about -30% to -49%; also: % is scaled to controls: 0 for no effect and ±100 for the full control effect
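Secreted IL-1B measured by AlphaLISA bead assay after 16 h compound exposure of THP-1 cells; compounds (final up to 57.5 uM) added 1 h before LPS (250 ng/mL) and ATP (1.25 mM) stimulation; lower signal means less secretion.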
TGFb inhibitor – blocks TGF-b signaling. Potency, µM (doses to about 46.1 µM), inactives show at the highest dose activity, negative = inhibition, most hits filed as inhibitors. hit rate 1.2% among 410,000. HepG2 CAGA-GFP TGF-b/SMAD3 reporter, GFP fluorescence, 18 h; TGF-beta stimulated, 500 pg/mL final; also: potency is read from the fitted curve at half-maximal effect; % is scaled to controls: 0 for no effect and ±100 for the full control effect; nearly all actives have a fitted effect of over 65% in size
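HEPG2 CAGA-GFP, 1000 cells/well; 2 h settle, 37 C; cpd via pin tool; TGF-b 500 pg/mL final; 18 h, 37 C; GFP imaging ex488/em500-530; %Activity normalised to -TGF-b and +DMSO controls; CRC fit, curve class.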
HepG2 tox – counter-screen for TGF-b inhibitors: cytotoxicity in HepG2 cells; Potency, µM (highest dose often 46.1 µM), for inactives: at the highest dose activity change, negative = cytotoxicity, actives largely listed as cytotoxic; HepG2 CAGA-GFP viability, ATP luminescence, 18 h; hit rate 0.76% among 410,000; also: potency is read from the fitted curve at half-maximal effect
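HepG2 CAGA-GFP cells (1000/well, DMEM with 1% FBS) received compound, then TGF-beta at 500 pg/mL final, and were incubated 18 hours at 37 degrees C. Viability was read by CellTiter-Glo luminescence. Media-only wells were set as complete cell-killing and DMSO as no toxicity.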
DT40 TDP1 CPT – growth inhibition of DT40 Tdp1-/-;hTDP1 cells with camptothecin (screen for TDP1 inhibitors). hit rate 12% among 420,000. Potency, µM (highest dose often 46.2 µM), inactives show top-dose activity change, negative = growth inhibition, usual class: inhibitors. AID 686979. chicken DT40 Tdp1-/-;hTDP1 cells + 20 nM CPT, ATP luminescence, 48 h; also: potency is read from the fitted curve at half-maximal effect; % is scaled to controls: 0 for no effect and ±100 for the full control effect; nearly all actives have a fitted effect of over 55% in size
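Chicken DT40 Tdp1-/- cells complemented with human TDP1, 400 cells/well, exposed to compounds plus 20 nM camptothecin for at least 48 h at 37 C; viability read as ATP content by CellTiter-Glo luminescence.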
TDP1 cell noCPT – qHTS for Inhibitors of human tyrosyl-DNA phosphodiesterase 1 (TDP1): qHTS in cells in absence of CPT; DT40 Tdp1-/- hTDP1 cells, no CPT, ATP luminescence, 48 h; hit rate 15% among 420,000; AID 686978, 2013; Potency, µM (highest dose often 46.2 µM), without a hit: top-dose activity change, negative = growth inhibition, most hits filed as inhibitors; also: potency is read from the fitted curve at half-maximal effect; % is scaled to controls: 0 for no effect and ±100 for the full control effect; nearly all actives have a fitted effect of over 55% in size
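Camptothecin absent (DMSO only). Human TDP1-complemented DT40 knockout cells, 400 cells/well, 37 °C for minimum 48 hr; ATP measured via CellTiter-Glo, 30 min dark incubation, luminescence.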
Numbers without * were called inactive; ? = inconclusive; / = no result shown; [ ] = remark or other dose. Unless noted, calls follow the shape of the dose curve; as a rule, active = well fitted curve in the direction sought with a large enough effect; inconclusive = small, poorly fitted or top-dose-only effect, or another doubt; inactive = no such curve, though single readings can be large; an effect the other way counts as inactive or inconclusive.

SMILES	TDP1 block	IL-1B inflam inh	TGFb inhibitor	HepG2 tox	DT40 TDP1 CPT	TDP1 cell noCPT
O=C1C=C(c2ccc(Cl)c(C(F)(F)F)c2)C[C@@H](c2ccc(Cl)cc2)C1	0.1%	-22.3	14.1µM*	-45.0%	?	?
O=C1C=C(Nc2cccc3cccnc23)c2ccccc2C1=O	9.7%	-77.7*	5.01µM*	3.55µM*	5.8µM*	7.31µM*
COc1ccc(N(CC(=O)NCc2ccc3c(c2)OCO3)S(=O)(=O)c2ccc(O)c(C(=O)O)c2)cc1	/	-7.5	-5.6%	-15.0%	1.2%	-11.9%
O=C(On1c(-c2ccccc2)nc2ccccc2c1=O)c1ccco1	6.1%	-25.3	-7.3%	-22.7%	23.1µM*	23.1µM*
COc1ccc(CCNS(=O)(=O)c2ccc3c(c2)CC(C)N3C(C)=O)cc1OC (stereo unspecified)	5.2%	31.3	3.6%	-10.3%	-27.5%	?
CCc1cccc(NC(=O)CN(C)S(=O)(=O)c2cccc3cccnc23)c1	-3.9%	-23.1	8.5%	24.8%	16.4µM*	16.4µM*
COc1ccc(C(CNCC(O)COc2c(C)ccc(C)c2C)N(C)C)cc1 (stereo unspecified)	/	-7.7	-27.9%	-38.1%	25.9µM*	11.6µM*
CCSc1nnc2c(n1)[nH]c1c(C)cccc12	6.1%	-29.8	?	-29.9%	13µM*	12.6µM*
N#Cc1c2nc3ccccc3nc2n2cc(NC(=O)c3ccc(F)cc3)ccc12	2.8%	-7.1	20.4%	-12.1%	4.11µM*	4.61µM*
CCCSc1nc(N)c2c3c(sc2n1)CN(C)CC3	-1.0%	-17.3	6.9%	-39.6%	-25.8%	23.1µM*
COCCOC(=O)c1[nH]c2c(c1C)C(=O)CC(c1cccs1)C2 (stereo unspecified)	4.6%	89.9	?	-17.9%	1.16µM*	1.3µM*
CC(C)c1c(C#N)c(N)nc(SCC(=O)c2cc3ccccc3oc2=O)c1C#N	1.1%	-9.1	-18.6%	-9.8%	?	?
CCc1noc(C)c1C(=O)OCC(=O)N1CCc2ccccc21	-1.8%	0.2	-10.6%	-28.0%	5.1%	2.31µM*
CCOc1ccc(NC(=O)c2ccc(NC(=S)NC3CCCCC3)cc2)cc1	6.0%	-23.8	?	17.8µM*	20.6µM*	?
O=C1CC(N2C(=O)/C(=C/C=C/c3ccccc3)SC2=S)C(=O)N1c1ccccc1 (stereo unspecified)	11.3%	?	-20.2%	-0.1%	13µM*	13µM*
CCOC(=O)c1sc(NC(=O)Nc2ccc(Cl)cc2)nc1C	4.0%	-28.1	?	-16.8%	?	23.1µM*
Cc1cc(C)c(C(=O)COC(=O)C2CC3CCCC(C2)C3=O)c(C)c1 (stereo unspecified)	/	9.0	-1.4%	3.1%	?	-23.7%
CC(=O)NC(c1cccc(F)c1)c1nc(-c2cccc(C(F)(F)F)c2)cs1 (stereo unspecified)	/	3.1	-18.8%	-4.2%	?	?
COc1ccc(CNC(=O)C(C)n2ccc3cc(S(=O)(=O)N4CCCC4)ccc32)cc1OC (stereo unspecified)	5.6%	/	0.0%	-53.7%	0.291µM*	0.581µM*
Cc1nnc(N2CCCC(C(=O)NCc3ccccc3)C2)c2nn(-c3ccccc3)c(C)c12 (stereo unspecified)	2.8%	/	-1.6%	2.2%	-8.3%	-20.2%
Cc1cc(S(=O)(=O)NC2CC(C)(C)NC(C)(C)C2)c(Cl)cc1Cl	/	-14.1	8.3%	-16.0%	?	?
Cc1ccc(OCC(=O)Nc2ccc3nc(Nc4cccc(Cl)c4)cc(C)c3c2)cc1	8.8%	/	-8.1%	-20.7%	4.3%	-1.3%
O=C(CCN1C(=O)/C(=C\c2cccc(Br)c2)SC1=S)N1CCOCC1	3.9%	?	-30.3%	1.4%	6.51µM*	6.51µM*
N#Cc1ccccc1/C=N/Nc1nc(-c2ccccc2)c2cc(Cl)ccc2n1	0.0%	-15.3	15.7%	-2.5%	?	?
COc1ccc(N(CC(=O)NCc2cccs2)S(=O)(=O)c2ccc(F)cc2)cc1	0.0%	-11.9	1.7%	-2.6%	-6.0%	7.0%
SMILES	TDP1 block	IL-1B inflam inh	TGFb inhibitor	HepG2 tox	DT40 TDP1 CPT	TDP1 cell noCPT
CC1(C)SC(C)(C)N(C=O)C1C(=O)O (stereo unspecified)	/	-9.6	25.1%	0.1%	-4.8%	3.3%
O=C(Nc1ccc(F)c(Cl)c1)C1CCN(S(=O)(=O)c2ccc3c(c2)CCCN3C(=O)C2CCC2)CC1	-2.2%	/	0.0%	-19.0%	9.2µM*	11.6µM*
CCOC(=O)N1CCN(c2ncnc3nc[nH]c23)CC1	2.2%	0.8	6.5%	-35.3%	-23.8%	?
O=C(CCCSc1nc2ccccc2[nH]1)N1CCN(c2ccccc2)CC1	10.4%	9.0	-15.4%	-18.9%	?	?
CN(NC(=O)C(C)(C)C)c1nc(-c2ccccc2)nnc1C(F)(F)F	5.7%	15.0	5.1%	-24.5%	?	-29.2%
Cc1ccc(CNC(=O)c2cn(C)c(=O)c3c2c2ccccc2n3C)o1	3.9%	9.5	-2.6%	-27.7%	?	?
CCN(CC(=O)NCc1cccs1)C(=O)c1ccc(S(=O)(=O)Nc2ccccc2)cc1	-15.0%[0.505 µM]	-8.5	-11.5%	0.0%	-29.7%	?
O=C(CN1C(=O)NC2(CCc3ccccc32)C1=O)c1ccc(Cl)cc1 (stereo unspecified)	-16.0%[0.505 µM]	-7.0	-2.5%	-18.0%	-8.4%	?
Cc1ccc(N(CC(=O)NCc2ccc3c(c2)OCO3)S(=O)(=O)c2c(C)noc2C)cc1	-3.9%	-12.0	6.3%	-4.1%	?	23.1µM*
N/C(=N\OC(=O)/C=C/c1ccccc1)c1ccccn1	8.1%	-26.1	3.6%	4.2%	-0.1%	-24.2%
Cc1ccc(-n2ncc(C(=O)NCCc3ccccc3)c2C2CCN(C(=O)OC(C)(C)C)CC2)c(C)c1	5.3%	/	?	-7.4%	?	?
CN(C)c1ccc(/C=C/c2sc3ccccc3[n+]2Cc2ccccc2)cc1	/	/	?	-51.3%	0.112µM*	0.1µM*
CCOC(=O)C1=C[C@@H](C(C)(C)C)N(S(=O)(=O)c2ccc(C)cc2)[C@H]1c1cccc(Cl)c1	/	33.6	?	-26.0%	14.6µM*	13µM*
CCc1ccc(NC(=O)Cn2c(=O)n(-c3ccccc3)c(=O)c3ccc(C(=O)NCc4ccc5c(c4)OCO5)cc32)cc1	0.0%	/	-11.4%	-24.4%	?	?
Cc1ccc(Oc2nc3ccccn3c(=O)c2/C=C(\C#N)C(=O)Nc2c(C)n(C)n(-c3ccccc3)c2=O)c(C)c1	1.1%	0.0	-15.3%	-20.5%	?	13µM*
O=C(Cn1c(=O)n2ncnc2c2c3c(sc21)CCCC3)c1ccccc1	1.0%	-4.3	?	-21.8%	23.1µM*	?
